Records with an inconclusive call do not appear. The source made the active and inactive calls. Calls come from the whole dose curve; as a rule, active = well fitted inhibition curve with a large enough effect; inconclusive = small, poorly fitted or top-dose-only effect; inactive = flat fitted curve, though single readings scatter. Bridge positions count the residues as written; N and C are the ends. Square brackets hold non-standard residues; d marks the D form. Peptide text beside a SMILES is read from it. * marks the point of attachment. Ileψ(thiazoline)Cys = CC[C@H](C)[C@H](N)C1=N[C@H](C(=O)*)CS1; d(aIle) = CC[C@H](C)[C@@H](N)C(=O)O; dOrn = NCCC[C@@H](N)C(=O)O
tested on: Dd2; experiment: qHTS profiling for inhibitors of Plasmodium falciparum proliferation (AID 504749);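 note: 0% = DMSO vehicle and full inhibition = artemisinin control; nearly all actives have a fitted effect of over 60% in size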; conditions: P. falciparum in erythrocytes, SYBR Green DNA, 72 h; series mostly up to 12.8 µM; activity, negative = inhibition: at the top concentration
Summary of the method: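 SYBR Green fluorescence (ex 485 nm, em 535 nm) reports parasite DNA after 72 h compound exposure of infected red cells at 0.3% parasitemia, 2.5% hematocrit; signal normalized to 0.29 uM artemisinin and vehicle wells.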

Row | Compound | activity, negative = inhibition
1 | C[C@H](CCC(=O)O)[C@H]1CC[C@@H]2[C@@H]3[C@@H](O)C[C@H]4C[C@@H](O)CC[C@@]4(C)[C@H]3CC[C@@]21C | 6.57% (inactive)
2 | CN(C/C=C\c1ccccc1)Cc1cccc2ccccc12 | -17% [at 28.7 µM] (inactive)
3 | CCN(CCCCOC(=O)c1ccc(OC)c(OC)c1)[C@@H](C)Cc1ccc(OC)cc1 | -17.4% (inactive)
4 | C[C@H](C(=O)O)c1cccc(Oc2ccccc2)c1 | 11.7% (inactive)
5 | CC1(C)[C@@H](OC(=O)CCC(=O)O)CC[C@@]2(C)[C@H]1CC[C@@]1(C)[C@H]2C(=O)C=C2[C@H]3C[C@](C)(C(=O)O)CC[C@]3(C)CC[C@@]21C | 10.1% (inactive)
6 | CCOC(=O)O[C@@H](C)OC(=O)[C@@H]1N2C(=O)[C@@H](NC(=O)[C@@H](N)c3ccccc3)[C@H]2SC1(C)C | 6.86% (inactive)
7 | Cc1ccsc1/C=C\C1=NCCCN1C | 5.24% (inactive)
8 | C#C[C@]1(O)CC[C@@H]2[C@H]3CCC4=CCCC[C@@H]4[C@@H]3CC[C@@]21C | 3.05% (inactive)
9 | CC[C@H](C)[C@H](N)C1=N[C@H](C(=O)N[C@@H](CC(C)C)C(=O)N[C@@H](CCC(=O)O)C(=O)N[C@@H](C(=O)N[C@H]2CCCCNC(=O)[C@@H](CC(N)=O)NC(=O)[C@@H](CC(=O)O)NC(=O)[C@@H](Cc3cnc[nH]3)NC(=O)[C@@H](Cc3ccccc3)NC(=O)[C@@H]([C@@H](C)CC)NC(=O)[C@@H](CCCN)NC2=O)[C@@H](C)CC)CS1 ({Ileψ(thiazoline)Cys}-LE[d(aIle)]K[dOrn][d(aIle)][dF][dH][dD][dN]; lactam 4-C) | 6.35% (inactive)
10 | O=C(O)COCCN1CCN([C@@H](c2ccccc2)c2ccc(Cl)cc2)CC1 | -10% (inactive)

Source: PubChem BioAssay (NCATS)
